# Laboratory results from PubChem BioAssay (Tox21).
# Inconclusive results are not listed. Entries that show only a call come without a potency. Active and inactive are the calls of the source. Calls come from the whole dose curve; as a rule, active = well fitted activation curve with a large enough effect in the repeat runs; inconclusive = weak or mixed curves; inactive = flat fitted curve, though single readings scatter.
# Assay: A CellTox Green Cytotoxicity Assay to monitor cytotoxicity in HepG2 cells - 32 hour (AID 1224883); note: nearly all actives have a fitted effect of over 50% in size
# Conditions: CellTox Green fluorescence; series mostly up to 76.8 µM
# In short: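 HepG2, 600 cells/well premixed w/ CellTox Green; 5 h settle, 37 C/5% CO2; pintool cpd add (DMSO); 37 C, 40 h; fluorescence read at 0, 8, 16, 24, 32, 40 h.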
# Potency is the fitted concentration of half-maximal effect.
row,Compound,Potency
1,CC(C)[C@H](C(=O)OC(C#N)c1cccc(Oc2ccccc2)c1)c1ccc(OC(F)F)cc1 (stereo not given in full),inactive
2,O=[N+]([O-])c1cc(Cl)ccc1Cl,inactive
3,SCc1ccco1,inactive
4,C[C@@H]1O[C@@H](O[C@H]2C[C@@H](O)[C@]3(CO)[C@H]4[C@H](O)C[C@]5(C)[C@@H](C6=CC(=O)OC6)CC[C@]5(O)[C@@H]4CC[C@]3(O)C2)[C@H](O)[C@H](O)[C@H]1O,inactive
5,c1ccc2c(c1)OCC(C1=NCCN1)O2 (stereo not given),inactive
6,CC(C)CCCCCOC(=O)c1ccccc1C(=O)OCCCCCC(C)C,inactive
7,Cc1c(Cl)c(=O)oc2cc(OP(=O)(OCCCl)OCCCl)ccc12,inactive
8,CN(C)[C@@H]1C(=O)C(C(N)=O)=C(O)[C@@]2(O)C(=O)C3=C(O)c4c(O)ccc(Cl)c4[C@@](C)(O)[C@H]3C[C@@H]12,inactive
9,c1ccc(OCC2CO2)cc1 (stereo not given),inactive
10,Clc1ccc(CSC(Cn2ccnc2)c2ccc(Cl)cc2Cl)cc1 (stereo not given),inactive
11,Nc1ccc(Sc2ccc(N)cc2)cc1,4.36 µM (active)
12,O=C(O)C1C2CCC(O2)C1C(=O)O (stereo not given),inactive
13,CC(C)(COCC1CO1)COCC1CO1 (stereo not given),inactive
14,COC12CC[C@@]3(C[C@@H]1C(C)(O)C(C)(C)C)[C@H]1Cc4ccc(O)c5c4[C@@]3(CCN1CC1CC1)[C@H]2O5 (stereo not given in full),38.6 µM (active)
15,CCCCCCCCCCCCCCCC[n+]1ccccc1,15.5 µM (active) [middle of 4 runs]
16,O=C1NCN(c2ccccc2)C12CCN(CC1COc3ccccc3O1)CC2 (stereo not given),inactive
17,Nc1ccccc1C(=O)OC/C=C/c1ccccc1,inactive
18,O=C(O)c1cc[c]([Hg][Cl])cc1,21.9 µM (active)
19,S=C(SSC(=S)N1CCCCC1)N1CCCCC1,0.19 µM (active)

row,Compound,Potency
1,CCN,inactive
2,CC(C)(C)C(O)/C(=C\c1ccc(Cl)cc1Cl)n1cncn1 (stereo not given),59.3 µM (active)
3,CCCN(CCC)c1c([N+](=O)[O-])cc(S(N)(=O)=O)cc1[N+](=O)[O-],26.2 µM (active)
4,O=c1oc2ccccc2c(O)c1Cc1c(O)c2ccccc2oc1=O,inactive
5,C[C@@H]1CC[C@@]2(OC1)O[C@H]1[C@@H](O)[C@H]3[C@@H]4CC[C@H]5C[C@@H](O[C@@H]6O[C@H](CO)[C@H](O[C@@H]7O[C@H](CO)[C@@H](O)[C@H](O[C@@H]8OC[C@@H](O)[C@H](O)[C@H]8O)[C@H]7O[C@@H]7O[C@H](CO)[C@@H](O)[C@H](O[C@@H]8O[C@H](CO)[C@@H](O)[C@H](O)[C@H]8O)[C@H]7O)[C@H](O)[C@H]6O)[C@H](O)C[C@]5(C)[C@H]4CC[C@]3(C)[C@H]1[C@@H]2C,11.6 µM (active)
6,CC(C)OC(=O)C(O)(c1ccc(Cl)cc1)c1ccc(Cl)cc1,27.5 µM (active)
7,C=CC(=O)OCCCCOC(=O)C=C,43.6 µM (active)
8,COP(N)(=S)OC,inactive
9,COc1cccc2c1C(=O)c1c(O)c3c(c(O)c1C2=O)C[C@@](O)(C(=O)CO)CC3OC1CC(N2CCOC(OC)C2)C(O)C(C)O1 (stereo not given in full),0.0425 µM (active)
10,Cn1cc(C2=C(c3cn(C4CCN(Cc5ccccn5)CC4)c4ccccc34)C(=O)NC2=O)c2ccccc21,inactive
11,CCc1ccccc1C,inactive
12,CC(=O)[O-].CC(=O)[O-].O.O.[Cd+2],27.2 µM (active)
13,O=[N+]([O-])c1ccc(Oc2ccc(C(F)(F)F)cc2[N+](=O)[O-])cc1,inactive
14,C=CC(=O)OCC(COC(=O)C=C)(COC(=O)C=C)COC(=O)C=C,38.9 µM (active)
15,COc1cc(C=O)cc2c1[C@H](COC(N)=O)[C@]1(OC(C)=O)ON2C[C@H]2[C@@H]1N2C(C)=O,0.0977 µM (active)
16,CC(C)Oc1cccc(NC(=O)c2ccccc2C(F)(F)F)c1,43.6 µM (active)
17,C[C@]12Cc3nonc3C[C@@H]1CC[C@@H]1[C@@H]2CC[C@@]2(C)[C@H]1CC[C@]2(C)O,inactive
18,CCOCn1c(-c2ccc(Cl)cc2)c(C#N)c(Br)c1C(F)(F)F,12.3 µM (active)

# Assay: A CellTox Green Cytotoxicity Assay to monitor cytotoxicity in HEK293 cells - 8 hour (AID 1224884); note: nearly all actives have a fitted effect of over 35% in size
# Conditions: CellTox Green fluorescence; series mostly up to 76.8 µM
# In short: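 Read-out: fluorescence of a cell-impermeant cyanine dye staining DNA of dead cells, proportional to cytotoxicity. HEK293, 600 cells/well with reagent, compound (23 nL DMSO) added after 5 h; reads at 0, 8, 16, 24, 32, 40 h.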
row,Compound,Potency
1,O=[N+]([O-])c1cc(Cl)ccc1Cl,inactive
2,SCc1ccco1,inactive
3,C[C@@H]1O[C@@H](O[C@H]2C[C@@H](O)[C@]3(CO)[C@H]4[C@H](O)C[C@]5(C)[C@@H](C6=CC(=O)OC6)CC[C@]5(O)[C@@H]4CC[C@]3(O)C2)[C@H](O)[C@H](O)[C@H]1O,inactive
4,c1ccc2c(c1)OCC(C1=NCCN1)O2 (stereo not given),inactive
5,CC(C)CCCCCOC(=O)c1ccccc1C(=O)OCCCCCC(C)C,inactive
6,Cc1c(Cl)c(=O)oc2cc(OP(=O)(OCCCl)OCCCl)ccc12,inactive
7,CN(C)[C@@H]1C(=O)C(C(N)=O)=C(O)[C@@]2(O)C(=O)C3=C(O)c4c(O)ccc(Cl)c4[C@@](C)(O)[C@H]3C[C@@H]12,inactive
8,Clc1ccc(CSC(Cn2ccnc2)c2ccc(Cl)cc2Cl)cc1 (stereo not given),inactive
9,Nc1ccc(Sc2ccc(N)cc2)cc1,inactive
10,O=C(O)C1C2CCC(O2)C1C(=O)O (stereo not given),inactive
11,CC(C)(COCC1CO1)COCC1CO1 (stereo not given),inactive
12,COC12CC[C@@]3(C[C@@H]1C(C)(O)C(C)(C)C)[C@H]1Cc4ccc(O)c5c4[C@@]3(CCN1CC1CC1)[C@H]2O5 (stereo not given in full),24.4 µM (active)
13,CCCCCCCCCCCCCCCC[n+]1ccccc1,49 µM (active) [middle of 4 runs]
14,O=C1NCN(c2ccccc2)C12CCN(CC1COc3ccccc3O1)CC2 (stereo not given),inactive
15,Nc1ccccc1C(=O)OC/C=C/c1ccccc1,inactive
16,O=C(O)c1cc[c]([Hg][Cl])cc1,inactive
17,S=C(SSC(=S)N1CCCCC1)N1CCCCC1,inactive

row,Compound,Potency
1,CCN,inactive
2,CC(C)(C)C(O)/C(=C\c1ccc(Cl)cc1Cl)n1cncn1 (stereo not given),inactive
3,O=c1oc2ccccc2c(O)c1Cc1c(O)c2ccccc2oc1=O,inactive
4,C[C@@H]1CC[C@@]2(OC1)O[C@H]1[C@@H](O)[C@H]3[C@@H]4CC[C@H]5C[C@@H](O[C@@H]6O[C@H](CO)[C@H](O[C@@H]7O[C@H](CO)[C@@H](O)[C@H](O[C@@H]8OC[C@@H](O)[C@H](O)[C@H]8O)[C@H]7O[C@@H]7O[C@H](CO)[C@@H](O)[C@H](O[C@@H]8O[C@H](CO)[C@@H](O)[C@H](O)[C@H]8O)[C@H]7O)[C@H](O)[C@H]6O)[C@H](O)C[C@]5(C)[C@H]4CC[C@]3(C)[C@H]1[C@@H]2C,4.63 µM (active)
5,CC(C)OC(=O)C(O)(c1ccc(Cl)cc1)c1ccc(Cl)cc1,inactive
6,C=CC(=O)OCCCCOC(=O)C=C,inactive
7,COP(N)(=S)OC,inactive
8,COc1cccc2c1C(=O)c1c(O)c3c(c(O)c1C2=O)C[C@@](O)(C(=O)CO)CC3OC1CC(N2CCOC(OC)C2)C(O)C(C)O1 (stereo not given in full),inactive
9,Cn1cc(C2=C(c3cn(C4CCN(Cc5ccccn5)CC4)c4ccccc34)C(=O)NC2=O)c2ccccc21,inactive
10,CC(=O)[O-].CC(=O)[O-].O.O.[Cd+2],inactive
11,O=[N+]([O-])c1ccc(Oc2ccc(C(F)(F)F)cc2[N+](=O)[O-])cc1,inactive
12,C=CC(=O)OCC(COC(=O)C=C)(COC(=O)C=C)COC(=O)C=C,inactive
13,COc1cc(C=O)cc2c1[C@H](COC(N)=O)[C@]1(OC(C)=O)ON2C[C@H]2[C@@H]1N2C(C)=O,inactive
14,CC(C)Oc1cccc(NC(=O)c2ccccc2C(F)(F)F)c1,43.6 µM (active)
15,C[C@]12Cc3nonc3C[C@@H]1CC[C@@H]1[C@@H]2CC[C@@]2(C)[C@H]1CC[C@]2(C)O,inactive
16,CCOCn1c(-c2ccc(Cl)cc2)c(C#N)c(Br)c1C(F)(F)F,inactive
